Consider 9 compounds from PubChem BioAssay (NCI).

Holding throughout (assay): NCI-60 one-dose screen, 48 h (100 = growth as untreated, 0 = no growth, -100 = all killed)
The subject of one assay is HT29 colon. As to conditions: 10 µM unless noted.
The next assay has as its system SNB-75 CNS. As to conditions: 10 µM unless noted.
Another assay concerns SNB-19 CNS. As to conditions: 10 µM unless noted.
A further assay concerns U251 CNS. As to conditions: 10 µM unless noted.
In another assay the test system is PC-3 prostate. As to conditions: 10 µM unless noted.
The next assay concerns UACC-62 melanoma. As to conditions: 10 µM unless noted.
The next assay relates to LOX IMVI melanoma. As to conditions: 10 µM unless noted.
The next assay has as its system SK-MEL-28 melanoma. As to conditions: 10 µM.
For another assay, the system named is SK-MEL-2 melanoma. As to conditions: 10 µM unless noted.
The test system of the next assay is EKVX NSCLC. As to conditions: 10 µM unless noted.
For another assay, the system named is SN12C renal. As to conditions: 10 µM unless noted.
A further assay concerns UO-31 renal. As to conditions: 10 µM unless noted.
For the next assay, the system named is TK-10 renal. As to conditions: 10 µM unless noted.
Another assay has as its system ACHN renal. As to conditions: 10 µM unless noted.
The next assay deals with CAKI-1 renal. As to conditions: 10 µM unless noted.
The next assay relates to CCRF-CEM leukemia. As to conditions: 10 µM unless noted.
In a further assay the test system is MOLT-4 leukemia. As to conditions: 10 µM unless noted.
The subject of another assay is SK-MEL-5 melanoma. As to conditions: 10 µM unless noted.
Another assay has as its system SR leukemia. As to conditions: 10 µM unless noted.
In another assay the test system is A498 renal. As to conditions: 10 µM unless noted.

The panel holds about 83,000 compounds, 20% with a hit somewhere; the sample as a whole holds those more often.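 Results are percent growth after 48 hours of single-concentration exposure. 100 means growth as in untreated cells, lower positive values show inhibition; negative values down to -100 show cell death.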 Unmarked numbers belong to inactive results. Active and inactive are the calls of the source. How the source made its calls: active means growth percent below 10; inactive means the rest.

On to `O=c1oc2ccc(Cl)cc2c(=O)n1-c1cc(C(F)(F)F)cc(C(F)(F)F)c1`, for which the growth is 1.92% (active) in the assay on HT29 colon; -36.2% (active) in the assay with SNB-75 CNS; 13.5% with SNB-19 CNS; -15.2% (active) with U251 CNS; 11.9% in the assay on PC-3 prostate; -34.7% (active) in the assay on UACC-62 melanoma. The growth in the assay on LOX IMVI melanoma was -15.5% (active); in the assay on SK-MEL-28 melanoma, -18.9% (active); in the assay with SK-MEL-2 melanoma, -34.2% (active); in the assay with EKVX NSCLC, 5.27% (active); in the assay with SN12C renal, 1.28% (active); in the assay on UO-31 renal it was 6.17% (active). Besides, the growth in the assay on TK-10 renal is 0.337% (active); in the assay on ACHN renal, 3.99% (active); in the assay on CAKI-1 renal, -24.7% (active); with CCRF-CEM leukemia, 5.13% (active); in the assay on MOLT-4 leukemia, -16.9% (active).

In the case of `CC1=CCC(OC(=O)C(C)(C)CCC(O)(C(=O)OC2(C(C)C)CCC3(C)OC3C2)C(C)C)(C(C)C)CC1` (centres undefined), the growth in the assay on HT29 colon is -70.2% (active); in the assay on SNB-75 CNS, -98% (active); in the assay on SNB-19 CNS it was -97.2% (active); in the assay on U251 CNS, -98.8% (active); with SK-MEL-5 melanoma it was -97.2% (active); in the assay with UACC-62 melanoma, -94.2% (active). The growth with LOX IMVI melanoma was -90.5% (active); in the assay with SK-MEL-28 melanoma it was -96.9% (active); in the assay on SK-MEL-2 melanoma, -91.6% (active); in the assay with EKVX NSCLC, -63% (active); in the assay on SN12C renal, -43.8% (active); in the assay with UO-31 renal, -99.2% (active). Further, the growth in the assay on TK-10 renal was -99.2% (active); in the assay on ACHN renal, -94.8% (active); with CAKI-1 renal, -100% (active); with CCRF-CEM leukemia it was -19.2% (active); in the assay with MOLT-4 leukemia it was -30.3% (active); in the assay with SR leukemia it was 11.3%.

As to `COc1ccc(N2C(=O)CC(c3cc(OC)c(OC)c(OC)c3)C3C2=NC(=O)N3C)cc1` (centres undefined), the growth with HT29 colon is 104%; with SNB-75 CNS, 99.5%; in the assay on SNB-19 CNS it was 102%; in the assay on U251 CNS, 110%; in the assay with PC-3 prostate, 100%; in the assay on UACC-62 melanoma, 104%. Further, the growth in the assay with LOX IMVI melanoma was 103%; in the assay with SK-MEL-28 melanoma, 108%; in the assay with SK-MEL-2 melanoma, 116%; in the assay with EKVX NSCLC it was 102%; in the assay on SN12C renal, 102%; in the assay on UO-31 renal it was 89.9%. The growth in the assay with TK-10 renal was 103%; with ACHN renal it was 106%; with CAKI-1 renal it was 95.1%; with A498 renal, 102%; in the assay on CCRF-CEM leukemia, 109%; with MOLT-4 leukemia, 114%. In the assay on SR leukemia, the growth is 126%.

In the case of `Cc1cc(OC(=O)c2ccc([N+](=O)[O-])cc2)nc2[nH]c(=O)sc12`, the growth with HT29 colon is 105%; with SNB-75 CNS, 90.6%; in the assay on SNB-19 CNS, 98.6%; in the assay on U251 CNS, 97.1%; in the assay on SK-MEL-5 melanoma it was 100%; in the assay on UACC-62 melanoma, 102%. The growth with LOX IMVI melanoma was 98.8%; with SK-MEL-28 melanoma, 109%; with SK-MEL-2 melanoma, 104%; in the assay with EKVX NSCLC it was 92.1%; in the assay with SN12C renal it was 101%; with UO-31 renal it was 82.1%. Also, the growth in the assay with TK-10 renal was 103%; in the assay on ACHN renal, 103%; in the assay on CAKI-1 renal, 91.5%; in the assay with A498 renal, 104%; with CCRF-CEM leukemia, 106%; in the assay on MOLT-4 leukemia, 101%. For the same compound, in the assay with SR leukemia, the growth is 108%.

`COc1cc([C@@H]2NC(=O)NC(C)=C2C(=O)Nc2nc(-c3ccc(Cl)cc3)cs2)ccc1O`: the growth in the assay with HT29 colon was 108%; in the assay with SNB-75 CNS, 87.3%; with SNB-19 CNS, 113%; with U251 CNS, 97.9%; in the assay on PC-3 prostate, 88.9%; with UACC-62 melanoma, 91.6%. The growth in the assay with LOX IMVI melanoma was 94.2%; in the assay with SK-MEL-28 melanoma it was 110%; in the assay with SK-MEL-2 melanoma, 105%; in the assay with EKVX NSCLC it was 91.1%; with SN12C renal, 97.4%; in the assay with UO-31 renal it was 69%. For the same compound, the growth was 98.3% in the assay with ACHN renal; 83% with CAKI-1 renal; 102% with A498 renal; 132% in the assay with CCRF-CEM leukemia; 100% in the assay on MOLT-4 leukemia.

For `COc1ccc(S(=O)(=O)N(Cc2ccc3c(n2)C=CC(C)(C)O3)C2CCC2)cc1OC`, the growth with HT29 colon was 3.8% (active); with SNB-75 CNS it was -12.5% (active); in the assay with SNB-19 CNS, 8.75% (active); in the assay on U251 CNS, 0.365% (active); in the assay with PC-3 prostate, -3.05% (active); in the assay with UACC-62 melanoma it was -14.7% (active). In addition, the growth in the assay on LOX IMVI melanoma was -40.6% (active); in the assay on SK-MEL-28 melanoma, -18.8% (active); with SK-MEL-2 melanoma it was -37.5% (active); in the assay on EKVX NSCLC it was -22.5% (active); with SN12C renal, 6.9% (active); in the assay with TK-10 renal, -8.7% (active). Moreover, the growth in the assay on ACHN renal was 13.4%; in the assay on CAKI-1 renal it was -28.2% (active); with A498 renal it was -25.4% (active); in the assay with CCRF-CEM leukemia, -19% (active); with MOLT-4 leukemia it was -14.3% (active).

For the compound `COc1ccc(Br)c(/C=C2\SC(=Nc3ccc(O)cc3)NC2=O)c1`, the growth is 113% in the assay on HT29 colon; 72.2% with SNB-75 CNS; 85.5% in the assay with SNB-19 CNS; 86.6% in the assay with U251 CNS; 90.3% in the assay on SK-MEL-5 melanoma; 89.5% with UACC-62 melanoma. Also, the growth in the assay on LOX IMVI melanoma is 91.2%; in the assay on SK-MEL-28 melanoma, 101%; in the assay on SK-MEL-2 melanoma, 96.2%; with EKVX NSCLC it was 88.7%; in the assay on SN12C renal, 89.7%; in the assay on UO-31 renal, 49.8%. Further, the growth with TK-10 renal was 96.4%; with ACHN renal, 89.7%; in the assay on CAKI-1 renal, 75.8%; with A498 renal, 97.6%; with CCRF-CEM leukemia, 75%; with MOLT-4 leukemia, 85.2%. In the assay with SR leukemia, the growth was 110%.

Turning to `O=C(Nc1ccc(I)cc1F)c1cc(Br)ccc1O`, the growth is 30.4% with HT29 colon; -26.1% (active) with SNB-75 CNS; 19% in the assay with SNB-19 CNS; -14.5% (active) with U251 CNS; 7.44% (active) in the assay with PC-3 prostate; -19.2% (active) with UACC-62 melanoma. In addition, the growth with LOX IMVI melanoma was 6.07% (active); in the assay with SK-MEL-28 melanoma it was -3.35% (active); in the assay with SK-MEL-2 melanoma it was -26.5% (active); in the assay on SN12C renal, 3.31% (active); in the assay with UO-31 renal, 8.84% (active); in the assay with TK-10 renal, 1.98% (active). The growth in the assay with ACHN renal is 4.42% (active); in the assay on CAKI-1 renal, -18.9% (active); in the assay on A498 renal, -62.1% (active); with CCRF-CEM leukemia, 7.25% (active); with MOLT-4 leukemia, -12.2% (active).

With `O=c1oc2ccc(Br)cc2c(=O)n1-c1ccc(F)cc1F`, the growth was 97.7% in the assay on HT29 colon; -12.1% (active) in the assay with SNB-75 CNS; 12.5% in the assay on SNB-19 CNS; 7.07% (active) in the assay on U251 CNS; 0.771% (active) in the assay with PC-3 prostate; -0.768% (active) in the assay on UACC-62 melanoma. The growth was 20.3% with SK-MEL-28 melanoma; -16.1% (active) in the assay on SK-MEL-2 melanoma; 39% in the assay with EKVX NSCLC; 6.17% (active) in the assay on SN12C renal; 3.24% (active) in the assay with UO-31 renal; 4.95% (active) in the assay with ACHN renal. Moreover, the growth in the assay on CAKI-1 renal was -16.6% (active); with A498 renal, -39% (active); with CCRF-CEM leukemia, 14.1%; in the assay with MOLT-4 leukemia, 17.5%.
